Rows were chosen to be rich in hits. Some 15% of all compounds tested hit in one or more screens of this group.
HCV inh: inhibitors of hepatitis C virus infection | Huh7.5.1 HCVcc-Cre infection, luciferase reporter, 44 h | Potency, µM (highest dose often 41.8 µM), most hits filed as inhibitors | 3.4% of 340,000 active | AID 651820
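HCVcc-Cre virus at an moi near 0.5 was added right after compound to cells cultured 4 h from seeding (1,000 cells/well). Luciferase activity was determined 44 h later, 15 min after substrate addition at RT.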
Sm TGR inh: inhibitors of Schistosoma mansoni thioredoxin glutathione reductase | purified TGR, DTNB reduction, TNB absorbance 405 nm | Potency, µM (titrated, usually from 114 µM), hits mostly inhibitors | AID 485364 | 3% of 360,000 active; note: nearly all actives have a fitted effect of over 60% in size
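First, TGR (20 nM dispensed) and NADPH were mixed with compound. Second, a 15 min room-temperature incubation followed. Third, further NADPH and then DTNB were added to start the reaction. Finally, TNB absorbance was monitored kinetically.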
SARS PLP yeast: blocks SARS-CoV papain-like protease in a yeast assay; S. cerevisiae expressing SARS-CoV PLpro, growth rescue; Potency, µM (highest dose often 32.9 µM), hits mostly activators; 0.19% of 330,000 active; AID 485353; calls by dose curve; note: nearly all actives have a fitted effect of over 55% in size
Pf growth 96h: inhibits malaria parasite growth, 96 h; P. falciparum luciferase reporter growth, 96 h; Potency, µM (top dose mostly 28.7 µM), usual class: inhibitors; 6.9% of 320,000 active; AID 504834
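Two-generation exposure (96 h) targets delayed-death phenotype. Reporter parasites carrying integrated firefly luciferase, in red cells at 2% hematocrit and 0.05% parasitemia final, kept at 37 C, 5% CO2; luminescence loss indicates inhibition.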
Pf growth 48h: P. falciparum growth inhibition at 48 hours (one generation); Potency, µM (doses to about 28.7 µM), hits mostly inhibitors; P. falciparum luciferase growth in erythrocytes, 48 h; 5.9% of 310,000 active
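Luminescence readout; reporter = integrated firefly luciferase in P. falciparum. RBC culture at 2% hematocrit, 0.1% parasitemia final, 37 C/5% CO2; decreased signal taken as growth inhibition.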
HCMV antiviral: inhibitors of human cytomegalovirus; 4.5% of 410,000 active; activity change, negative = inhibition, % at 57.5 µM; HFF cells, HCMV-luciferase reporter, 72 h; active compounds read low; AID 1259415; in the data active = activity change below about -60%; inconclusive = no clear call, values can overlap the other calls; inactive = above about -39%
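After 16 h attachment at 37C, HFF cells received test compound and HCMV-luciferase (1 PFU/cell); reporter luminescence read 72 h later, data normalized against buffer-only and known inhibitor Salinomycin.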
Numbers stand for hits; n = inactive; u = inconclusive; x = no result given; [ ] = another dose, or the depositor's remark. Unless noted, calls come from the whole dose curve; as a rule, active = well fitted curve in the direction sought with a large enough effect; inconclusive = small, poorly fitted or top-dose-only effect, or another doubt; inactive = no such curve, though single readings can be large; an effect the other way counts as inactive or inconclusive.

SMILES	HCV inh	Sm TGR inh	SARS PLP yeast	Pf growth 96h	Pf growth 48h	HCMV antiviral
O=C1N(Cc2cccnc2)C[C@@H]2C[C@@H](c3cccc(Oc4ccccc4)c3)N3CCC[C@@]123	n	n	n	u	u	-67
O=C(/C=C/[C@H]1O[C@@H](n2ccc(=O)[nH]c2=O)[C@H](O)[C@@H]1O)NCc1cccc2ccccc12	x	x	x	x	x	n
CCN1C(=O)[C@H]2[C@@H](c3ccc(-c4ccc(F)cc4)cc3)N3CCCC[C@@]3(C(=O)OC)[C@H]2C1=O	u	u	n	13µM	9.3µM	n
COc1cc2nc(SCC(=O)NCc3ccco3)n(Cc3ccc(Cl)cc3)c(=O)c2cc1OC	n	n	n	n	u	-69
CCN(CC)S(=O)(=O)c1ccc(N2CCOCC2)c(NC(=O)c2cc3ccccc3o2)c1	x	x	x	x	x	-73
O=C(Cn1ncc2c3ccccc3n(Cc3ccc(F)cc3)c2c1=O)N1CCC2(CC1)OCCO2	u	n	n	u	11.7µM	x
COC1CCCCC1Nc1cc(C)cc(C)c1 (stereo not drawn)	n	n	n	13µM	x	n
CC(=O)Oc1ccccc1C(=O)OCCN=C1NS(=O)(=O)c2ccccc21	n	n	n	n	n	n
Cc1ccc(C)c(S(=O)(=O)NCC(c2ccco2)N2CCc3ccccc3C2)c1 (stereo not drawn)	n	n	n	u	u	u
COc1ccc(OC)c(/C=C(/C#N)c2nc(-c3ccc(-c4ccccc4)cc3)cs2)c1	x	n	x	x	x	n
COCC(=O)N1CCCC(C(=O)c2ccc(-c3ccccc3)c(F)c2)C1 (stereo not drawn)	u	n	n	u	n	n
CCOC(=O)c1[nH]c2ccccc2c1NC(=O)c1c(F)cccc1F	x	n	x	x	x	n
O=C1C2ON(c3ccccc3)C(c3ccncc3)C2C(=O)N1c1ccc(Br)cc1 (stereo not drawn)	n	44.7µM	n	n	n	n
CCCC1(c2ccccc2)NC(=O)N(CC(=O)NCC2COc3ccccc3O2)C1=O (stereo not drawn)	u	n	n	n	u	n
CN1CCN(CCCN2c3ccccc3Sc3ccc(S(=O)(=O)N(C)C)cc32)CC1	u	n	x	3.6µM	13µM	n
CCC(c1nnnn1Cc1ccccc1)N(Cc1ccco1)Cc1cc2cc(OC)ccc2[nH]c1=O (stereo not drawn)	n	u	n	n	u	n
CN1CCN(c2ccc(S(=O)(=O)N3CCOCC3)cc2NC(=O)COc2ccc(F)cc2Cl)CC1	n	n	n	13µM	u	n
COc1ccc2c(c1)C(n1ccc3ccccc31)C(=O)N2Cc1ccc(C(F)(F)F)cc1 (stereo not drawn)	x	x	x	x	x	n
CCN(CC)S(=O)(=O)c1ccc(N2CCOCC2)c(NC(=O)c2ccco2)c1	n	x	n	x	x	n
CC(C)c1[nH]nc2c1C(C(C)C)C(C#N)=C(N)O2 (stereo not drawn)	n	n	n	7.38µM	n	n
Cc1ccccc1C(=O)NNC(=O)Nc1ccccc1	x	n	n	n	n	n
Cc1ccccc1C(=O)Nc1ccccc1N1CCN(C(=O)c2ccccc2)CC1	n	n	n	n	12µM	-73
CC(C)N1CC2(CC(c3ccc(Cl)cc3Cl)=NO2)CN1C(=O)c1ccc(C(C)(C)C)cc1 (stereo not drawn)	x	x	x	x	x	n
COc1ccc(-c2nc3nc(C)cc(N4CCN(c5cccc(C(F)(F)F)c5)CC4)n3n2)cc1	x	n	x	x	x	n
CC(NC(=O)N1CCN(c2ccccc2F)CC1)c1ccc(F)c(F)c1 (stereo not drawn)	n	n	n	n	u	n
SMILES	HCV inh	Sm TGR inh	SARS PLP yeast	Pf growth 96h	Pf growth 48h	HCMV antiviral
O=C(N=C1c2ccccc2CN1c1cccc(Cl)c1)c1cccnc1	n	n	n	n	n	n
CC1CCCN(Cc2cccc(Oc3ccccc3)c2)C1 (stereo not drawn)	n	n	n	n	u	-98
CC1CCCCC1NC(=O)C1CCCN(S(=O)(=O)c2ccc(-n3cnnn3)cc2)C1 (stereo not drawn)	n	n	n	u	n	n
O=C(NCCCN1CCOCC1)c1ccc2ccccc2c1	u	n	n	n	n	n
CCCCNC(=O)c1ccccc1C(=O)NCCCC	n	n	n	n	n	n
C=C(C(=O)c1ccccc1)C(CC(=O)c1ccccc1)c1ccccc1 (stereo not drawn)	13µM	n	n	n	u	-101
CC1(C(=O)NS(=O)(=O)c2ccc(C#N)cc2)CCN1C(=O)CC1CCCCC1 (stereo not drawn)	x	x	x	x	x	n
CC(C)n1c(-c2ccc(C(C)(C)C)cc2)n[nH]c1=S	u	n	n	n	n	-72
Cc1ccc(NC2CCCN(C(=O)CN3C(=O)c4ccccc4C3=O)C2)cc1C (stereo not drawn)	n	n	n	15µM	u	n
CC1(C(=O)NS(=O)(=O)c2ccc(Cl)cc2)CCN1C(=O)CCc1ccccc1 (stereo not drawn)	x	x	x	x	x	n
O=C1CC(N2CCN(c3ccc(F)cc3)CC2)C(=O)N1c1ccc(F)cc1 (stereo not drawn)	n	n	n	u	n	n
CCCCn1c(O)c(C(C)=NCCc2c[nH]c3ccccc23)c(=O)[nH]c1=O	u	n	n	u	u	n
CC(C)c1ccc(NC2CCCN(C(=O)CCN3Cc4ccccc4C3=O)C2)cc1 (stereo not drawn)	n	n	n	1.9µM	n	n
COc1ccc([C@H]2C[C@@H](n3cc(COC(=O)c4ccccc4)nn3)[C@H](O)CN2Cc2cccs2)cc1	x	x	x	x	x	n
COc1ccc(CCNC(=S)NC(=O)c2ccccc2)cc1OC	n	50µM	n	n	n	n
CC1(C)Cc2c(C#N)c(N3CCN(C(=O)c4ccco4)CC3)nc(Cc3ccccc3)c2CO1	n	n	n	n[5.75 µM]	1.7µM	n
COc1ccc(OCc2nc3ccccc3n2C(C)c2ccccc2)cc1 (stereo not drawn)	x	n	x	x	x	n
Cc1cc(C)cc(NS(=O)(=O)c2ccc(-c3cc(C)no3)cc2)c1	x	n	x	x	x	-80
Cc1nnc2ccc(-c3cccc(C(F)(F)F)c3)nn12	n	x	x	x	x	n
CCCn1c(N)c(C(=O)CN(C)CC(=O)Nc2ccccc2C(F)(F)F)c(=O)[nH]c1=O	n	n	n	u	u	n
O=C(O)/C=C/C(=O)Nc1ccc(OC(F)F)cc1	n	n	n	n	n	n
CCCOc1ccc(N2C(=O)CC(SCC(N)C(=O)OCC)C2=O)cc1 (stereo not drawn)	n	u	n	u	u	n

Screens deposited in PubChem by National Center for Advancing Translational Sciences (NCATS).
